# Test results: the supplement of paper PMC3545927
# Some of the results follow. The hit rate among all sequences tested is not known here.
# Target: furin, P09958
# Test: furin cleavage Z-score vs untreated control; higher = more cleavage, active = 3.5 or more, inactive = 1 or less, 8 variable residues between constant flanks
# Protocol: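 Multiplexed peptide-cDNA fusion cleavage assay. 8-mer variable peptides flanked by constant Cys-Ala (N-term) and Ala-Gly-Asn-Ala-Ser-Ala-Ser-Ala (C-term) and conjugated to a cDNA oligonucleotide were bead-immobilised via the N-terminus. They were treated with purified furin at a 1:10 enzyme:substrate ratio in 50 mM HEPES pH 7.5, 1 mM CaCl2, 100 mM NaCl for 7.5, 15 or 30 min. Released cDNA was counted by next-generation sequencing, and log counts versus no-furin controls were lowess-adjusted and converted to robust Z-scores.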
# Sequence of furin, P09958 (P09958 whole entry): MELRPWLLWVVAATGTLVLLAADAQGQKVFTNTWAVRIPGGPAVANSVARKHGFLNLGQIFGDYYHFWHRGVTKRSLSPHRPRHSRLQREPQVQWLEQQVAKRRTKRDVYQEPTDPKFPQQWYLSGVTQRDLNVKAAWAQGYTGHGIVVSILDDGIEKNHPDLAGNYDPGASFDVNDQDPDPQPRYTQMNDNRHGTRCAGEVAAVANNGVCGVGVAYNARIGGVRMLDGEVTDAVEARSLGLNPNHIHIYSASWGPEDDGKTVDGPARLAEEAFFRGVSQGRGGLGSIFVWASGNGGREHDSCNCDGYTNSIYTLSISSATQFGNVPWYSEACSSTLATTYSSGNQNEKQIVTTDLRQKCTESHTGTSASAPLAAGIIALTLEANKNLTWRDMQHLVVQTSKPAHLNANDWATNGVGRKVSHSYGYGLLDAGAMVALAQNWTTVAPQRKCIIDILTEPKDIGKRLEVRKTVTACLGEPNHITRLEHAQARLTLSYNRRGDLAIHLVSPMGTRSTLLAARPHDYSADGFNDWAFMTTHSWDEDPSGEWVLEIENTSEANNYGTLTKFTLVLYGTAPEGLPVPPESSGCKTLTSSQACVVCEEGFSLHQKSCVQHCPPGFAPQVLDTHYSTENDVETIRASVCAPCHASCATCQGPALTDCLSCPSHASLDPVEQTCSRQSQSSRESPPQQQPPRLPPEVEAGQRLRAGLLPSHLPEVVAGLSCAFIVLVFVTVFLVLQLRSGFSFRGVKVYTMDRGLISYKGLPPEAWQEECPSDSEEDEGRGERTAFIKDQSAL
Sequence,furin cleavage Z-score (7.5 min),furin cleavage Z-score (15 min),furin cleavage Z-score (30 min)
CATTPISGSWAGNASASA [HC45],-0.899 (inactive),-0.739 (inactive),-0.823 (inactive)
CASLPCSAHLAGNASASA [HC2485],-0.663 (inactive),0.376 (inactive),0.512 (inactive)
CAMRECSQHLAGNASASA [HC1693],-1.86 (inactive),1.41,0.442 (inactive)
CASLEVVTSTAGNASASA [HC2277],-0.584 (inactive),-0.0293 (inactive),0.688 (inactive)
CAYIPRILGPAGNASASA [FS-1875],-0.849 (inactive),-0.994 (inactive),-2.27 (inactive)
CAEVVTSTSVAGNASASA [HC2237],0.559 (inactive),-1.07 (inactive),-1.09 (inactive)
CARYIRSERSAGNASASA [FS-1611],6.49 (active),8.32 (active),8.42 (active)
CATRKTSERSAGNASASA [HC185],0.0798 (inactive),1.75,1.32
CATTLCSGSWAGNASASA [HC1865],-0.162 (inactive),-0.533 (inactive),0.486 (inactive)
CATTPCFGSWAGNASASA [HC66],0.204 (inactive),0.119 (inactive),-0.471 (inactive)
CARKRRAPLAAGNASASA [FS-2698],6.06 (active),7.82 (active),7.26 (active)
CARKRRRQHGAGNASASA [FS-2974],-0.939 (inactive),-0.0293 (inactive),0.389 (inactive)
CARKRRKGKAAGNASASA [FS-2973],-1.27 (inactive),1.85,0.732 (inactive)
CARKRRAPHGAGNASASA [FS-2493],4.63 (active),5.64 (active),5.6 (active)
CARPFRQVLAAGNASASA [FS-2738],-0.792 (inactive),0.095 (inactive),-0.451 (inactive)
CALSTTGEIPAGNASASA [HC844],0.383 (inactive),-0.16 (inactive),0.771 (inactive)
CARRKRFPGKAGNASASA [FS-1918],0.56 (inactive),2.63,3.28
CARRKRAGGGAGNASASA [FS-2067],4.24 (active),4.92 (active),5.33 (active)
CARRKRIVGGAGNASASA [FS-2228],0.169 (inactive),1.22,2.08
CARRKRKSQRAGNASASA [FS-2402],1.07,2.8,3.58 (active)
CARSCRILHKAGNASASA [FS-2457],0.718 (inactive),0.25 (inactive),0.502 (inactive)
CARRKRRHHKAGNASASA [FS-1969],1.16,4.53 (active),5.66 (active)
CARRKRLRHRAGNASASA [FS-3054],-0.105 (inactive),-0.397 (inactive),-1.97 (inactive)

Sequence,furin cleavage Z-score (7.5 min),furin cleavage Z-score (15 min),furin cleavage Z-score (30 min)
CARRKRRQTGAGNASASA [FS-2516],8.82 (active),9.35 (active),7.88 (active)
CAHLEVVTSTAGNASASA [HC2275],-0.0236 (inactive),-0.0472 (inactive),-0.103 (inactive)
CAVTPCSAHLAGNASASA [HC2470],-2.91 (inactive),-0.94 (inactive),-1.39 (inactive)
CATSLTGRDKAGNASASA [HC683],0.711 (inactive),0.726 (inactive),0.633 (inactive)
CAVCTTPCSGAGNASASA [HC1950],-1.68 (inactive),1.7,0.388 (inactive)
CAHSTDATSIAGNASASA [HC820],0.202 (inactive),-1.29 (inactive),0.297 (inactive)
CATIETITLPAGNASASA [HC896],-1.51 (inactive),0.877 (inactive),-0.833 (inactive)
CAMEFCSQHLAGNASASA [HC1707],0.147 (inactive),0.288 (inactive),-0.0248 (inactive)
CAMEEVSQHLAGNASASA [HC3],0.556 (inactive),1.13,2.1
CARRKKSQDGAGNASASA [FS-1775],0.168 (inactive),-0.316 (inactive),0.531 (inactive)
CARRVRDKDGAGNASASA [FS-2300],0.77 (inactive),1.62,2.04
CARRKRQVRRAGNASASA [FS-2370],6.85 (active),8.4 (active),6.39 (active)
CARRKRQVYGAGNASASA [FS-3204],6.12 (active),7.43 (active),7.08 (active)
CARRKRDLDGAGNASASA [FS-3052],11.5 (active),11.4 (active),8.25 (active)
CARRKRQIYGAGNASASA [FS-3055],2.2,5.1 (active),6.81 (active)
CASTGCSAHLAGNASASA [HC2516],-1.2 (inactive),0.402 (inactive),-0.12 (inactive)
CATNLRIKRDAGNASASA [FS-568],14.5 (active),15.3 (active),10.7 (active)
CAFNLRMKRDAGNASASA [FS-525],14.3 (active),12.3 (active),10.8 (active)
CAVREVPCHRAGNASASA [HC2430],-1.53 (inactive),-1.03 (inactive),-0.128 (inactive)
CARPGRRGRPAGNASASA [FS-492],-0.496 (inactive),-1.23 (inactive),-0.0754 (inactive)
CAKPGRRGRAAGNASASA [FS-452],6.38 (active),5.76 (active),4.89 (active)
CARPGRRVCAAGNASASA [FS-3259],-0.847 (inactive),-1.4 (inactive),-1.34 (inactive)
CAKRWRRGRAAGNASASA [FS-1596],6.85 (active),6.38 (active),4.94 (active)
